# Inconclusive results are not listed. Active and inactive are the calls of the source. Rule for the calls, unless noted: active = hit-call score of the fitted dose curve at least 0.9, where 1 is the maximum; inconclusive = response in the unintended direction; inactive = score below 0.9. Where a SMILES comes first, the peptide text is derived from it. Bridges are numbered along the chain shown (N, C = ends). [ ]: non-standard residue; d: D form. Orn = NCCC[C@H](N)C(=O)O; Mpa = O=C(O)CCS
# Legend:
# [1] = TOX21_p53_BLA_p2_viability: Viability Assessment in the Tox21 HCT-116 p53 Agonism Beta-lactamase Assay, Phase 2 (AID 2283591);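 note: actives lower the ATP signal meaning cytotoxicity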
# Procedure, shortened: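 HCT-116 p53-bla cells (4000/well) rested 5 h at 37C, then received compounds in DMSO (217-fold dilution) for 16 h at 37C, 5% CO2. After the CCF4 read, CellTiter-Glo was added; ATP luminescence was read after 30 min at room temperature.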
# [2] = molecular target: Cellular tumor antigen p53 (Homo sapiens) (UniProt P04637); experiment: TOX21_p53_BLA_p2_ratio: Tox21 HCT-116 p53 Agonism Beta-lactamase Assay, Ratio, Phase 2 (AID 2283592)
# Sequence of Cellular tumor antigen p53 (Homo sapiens) (P04637 whole entry, looked up): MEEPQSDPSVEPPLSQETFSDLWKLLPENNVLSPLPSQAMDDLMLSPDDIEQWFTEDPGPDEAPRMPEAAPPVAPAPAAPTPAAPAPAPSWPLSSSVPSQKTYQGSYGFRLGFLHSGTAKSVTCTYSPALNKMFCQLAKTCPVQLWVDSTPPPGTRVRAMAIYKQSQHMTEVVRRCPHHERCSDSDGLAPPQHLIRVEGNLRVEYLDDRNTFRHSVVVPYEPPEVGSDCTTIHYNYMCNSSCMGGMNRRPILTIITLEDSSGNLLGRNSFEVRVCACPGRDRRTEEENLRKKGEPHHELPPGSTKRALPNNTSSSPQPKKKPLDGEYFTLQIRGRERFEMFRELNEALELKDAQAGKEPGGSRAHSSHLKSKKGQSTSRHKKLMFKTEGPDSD
# Procedure, shortened: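 Plated HCT116 p53-bla cells (4000/well) received compound after 5 h, then 16 h at 37C/5% CO2. CCF4-AM added, 2 h RT. Ratio of 460 to 530 nm emission taken as the p53 reporter signal.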
# [3] = TOX21_p53_BLA_p3_viability: Viability Assessment in the Tox21 HCT-116 p53 Agonism Beta-lactamase Assay, Phase 3 (AID 2283593);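 note: cells exposed to compound for 16 h before reading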
# Procedure, shortened: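 HCT-116 cells (4000/well) rested 5 h at 37C, then got DMSO compounds by pin tool (217-fold dilution) for 16 h at 37C, 5% CO2. After the bla read, CellTiter-Glo was added and luminescence read at 30 min, room temperature.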
# [4] = TOX21_p53_BLA_p4_viability: Viability Assessment in the Tox21 HCT-116 p53 Agonism Beta-lactamase Assay, Phase 4 (AID 2283597);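 note: hits lower the luminescence signal meaning cytotoxicity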
# Procedure, shortened: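 Readout: ATP luminescence (CellTiter-Glo), measured 30 min after reagent addition at RT. The reagent followed a 2 h CCF4-AM incubation, and the cells had been exposed to compound for 16 h at 37C.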
# [5] = molecular target: Cellular tumor antigen p53 (Homo sapiens) (UniProt P04637); experiment: TOX21_p53_BLA_p5_ratio: Tox21 HCT-116 p53 Agonism Beta-lactamase Assay, Ratio, Phase 5 (AID 2283599)
# Procedure, shortened: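 HCT-116 cells carrying a p53-inducible beta-lactamase reporter were seeded at 4000 cells/well and dosed after 5 h with compound in DMSO (217-fold dilution). After 16 h at 37C, CCF4-AM substrate was added for 2 h, and the 460/530 nm emission ratio was scored as gain-of-signal versus DMSO.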
# [6] = TOX21_p53_BLA_p5_viability: Viability Assessment in the Tox21 HCT-116 p53 Agonism Beta-lactamase Assay, Phase 5 (AID 2283600)
# Procedure, shortened: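 Workflow: seed 4000 cells per well, wait 5 h, add compounds (DMSO, 217-fold dilution), incubate 16 h, load CCF4-AM 2 h, add CellTiter-Glo, read luminescence after 30 min.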
# [7] = molecular target: Cellular tumor antigen p53 (Homo sapiens) (UniProt P04637); experiment: TOX21_p53_BLA_p4_ratio: Tox21 HCT-116 p53 Agonism Beta-lactamase Assay, Ratio, Phase 4 (AID 2283601)
# Procedure, shortened: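 HCT116 cells carrying an inducible beta-lactamase reporter were plated at 4000 cells/well, rested 5 h, then exposed to compounds in DMSO (217-fold dilution) for 16 h at 37C. CCF4-AM substrate was loaded 2 h at room temperature; 460/530 nm emission ratio scored gain-of-signal versus DMSO.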
# [8] = molecular target: PGR (gene 5241) (UniProt P06401); experiment: TOX21_PR_BLA_Followup_Antagonist_ratio: Tox21 HEK293 Progesterone Receptor (PR) Antagonism Beta-lactamase Follow-Up Assay, Ratio (AID 2283934)
# Sequence of PGR (gene 5241) (P06401 whole entry, looked up, the tested form may be a part): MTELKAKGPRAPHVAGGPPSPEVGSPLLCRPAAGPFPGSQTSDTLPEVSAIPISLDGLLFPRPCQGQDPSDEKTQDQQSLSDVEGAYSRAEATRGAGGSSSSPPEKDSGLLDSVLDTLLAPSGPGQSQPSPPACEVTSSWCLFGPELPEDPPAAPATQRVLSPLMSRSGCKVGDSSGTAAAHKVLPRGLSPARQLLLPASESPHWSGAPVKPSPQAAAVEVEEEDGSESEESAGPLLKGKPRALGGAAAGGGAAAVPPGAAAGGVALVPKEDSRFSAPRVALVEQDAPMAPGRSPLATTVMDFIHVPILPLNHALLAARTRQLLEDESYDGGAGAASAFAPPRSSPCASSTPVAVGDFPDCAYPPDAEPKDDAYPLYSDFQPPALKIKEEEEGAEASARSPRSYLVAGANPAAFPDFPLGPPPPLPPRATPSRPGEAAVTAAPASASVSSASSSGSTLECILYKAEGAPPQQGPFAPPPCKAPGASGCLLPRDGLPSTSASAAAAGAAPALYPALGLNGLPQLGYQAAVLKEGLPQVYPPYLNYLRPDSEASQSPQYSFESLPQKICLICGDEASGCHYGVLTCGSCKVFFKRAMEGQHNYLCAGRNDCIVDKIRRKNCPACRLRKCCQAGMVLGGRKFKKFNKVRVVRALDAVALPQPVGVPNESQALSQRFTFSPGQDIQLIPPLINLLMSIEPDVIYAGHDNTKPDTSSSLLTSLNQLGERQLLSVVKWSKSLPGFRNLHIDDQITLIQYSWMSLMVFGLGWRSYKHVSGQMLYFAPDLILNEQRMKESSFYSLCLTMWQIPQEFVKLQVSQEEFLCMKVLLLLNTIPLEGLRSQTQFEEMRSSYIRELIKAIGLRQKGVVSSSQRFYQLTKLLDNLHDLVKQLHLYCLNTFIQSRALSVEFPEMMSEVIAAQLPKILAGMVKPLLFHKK
# Procedure, shortened: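 Read-out: blue/green beta-lactamase FRET ratio (cleaved ch2 over uncleaved ch1), fitted relative to DMSO baseline. Cells: PR-UAS-bla HEK293T, GAL4-UAS reporter, stimulated with 1 nM R5020 final; 16 hr compound exposure, 37C.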
# [9] = TOX21_PR_BLA_Followup_Agonist_viability: Viability Assessment in the Tox21 HEK293 Progesterone Receptor (PR) Agonism Beta-lactamase Follow-Up Assay (AID 2283935);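 note: signal loss means lower viability so actives are cytotoxic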
# Procedure, shortened: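 Luminescent ATP quantitation (CellTiter-Glo, 30 min, room temperature) in the same wells as the beta-lactamase read, on PR-UAS-bla HEK293T cells exposed to compound for 16 hr at 37C in 2% charcoal-stripped serum.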
# [10] = TOX21_PR_BLA_Followup_Antagonist_viability: Viability Assessment in the Tox21 HEK293 Progesterone Receptor (PR) Antagonism Beta-lactamase Follow-Up Assay (AID 2283936);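 note: cells exposed to compound with R5020 agonist for 16 h; hits lower the luminescence signal meaning cytotoxicity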
# Procedure, shortened: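 PR-UAS-bla HEK293T cells in medium with 2% charcoal-stripped FBS were treated with compounds plus R5020 for 16 hr at 37C. After the beta-lactamase read, CellTiter-Glo was added to the same wells and luminescence read after 30 min at room temperature.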
# [11] = molecular target: PGR (gene 5241) (UniProt P06401); experiment: TOX21_PR_LUC_Followup_Antagonist: Tox21 HEK293 Progesterone Receptor (PR) Antagonism Luciferase Follow-Up Assay (AID 2283938);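 note: curve fitted upward as signal gain over DMSO baseline despite antagonist label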
# Procedure, shortened: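 Cells are grown 5 days in charcoal-stripped-FBS assay medium, plated, left 5 h, then dosed with compound and incubated 16 h. ONE-Glo reagent is added and luminescence read after 30 min.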
# [12] = TOX21_PR_LUC_Followup_Antagonist_viability: Viability Assessment in the Tox21 HEK293 Progesterone Receptor (PR) Antagonism Luciferase Follow-Up Assay (AID 2283940)
# Procedure, shortened: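 Read-out: CellTiter-Glo ATP luminescence, loss of signal taken as reduced viability. Cells: HEK293-PR-A-luc, 3,000/well, 5 h settling, then 16 h compound exposure at 37C, 0% CO2.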
# [13] = TOX21_PR_LUC_Followup_Agonist_viability: Viability Assessment in the Tox21 HEK293 Progesterone Receptor (PR) Agonism Luciferase Follow-Up Assay (AID 2283941);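 note: loss of signal means cytotoxicity so actives lower viability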
# Procedure, shortened: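 Cytotoxicity counter-screen: ATP content by CellTiter-Glo luminescence, loss of signal = reduced viability. HEK293-PR-A-luc, 3,000 cells/well, compound exposure 16 h, 37C.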
# [14] = ACEA_ER_AUC_viability: ACEA Biosciences xCELLigence Real-Time Cell Analysis on Estrogen Receptor Agonism for Viability (AID 2283782);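 note: hit means loss of impedance signal meaning reduced cell growth or viability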
# Procedure, shortened: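 Continuous-exposure impedance cell analysis uses T-47D cells in charcoal-stripped serum, eight 1:4 dilutions topping at 100 uM final, biological duplicate. Area under the growth curve at 80 h is fitted against DMSO baseline.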
# [15] = CCTE_Harrill_HTTr_Viability_MCF7: CCTE's 6-hour Cell Viability Assessment for the High-Throughput Transcriptomics (HTTr) Platform, in MCF-7 cells cultured in DMEM + 10% fetal bovine serum, Harrill Lab (AID 2284010; active = hit-call score of the fitted dose curve at least 0.9, where 1 is the maximum; inactive = score below 0.9)
# Procedure, shortened: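 PI exclusion, high-content imaging; 8-pt dilution series, 6 h exposure; bidirectional fit vs DMSO (neg. ctrl/baseline); gain of signal = loss of membrane integrity.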
# [16] = CCTE_Harrill_HTTr_Apoptosis_MCF7: CCTE's 6-hour Apoptosis Assessment for the High-Throughput Transcriptomics (HTTr) Platform, in MCF-7 cells cultured in DMEM + 10% fetal bovine serum, Harrill Lab (AID 2284011; active = hit-call score of the fitted dose curve at least 0.9, where 1 is the maximum; inactive = score below 0.9)
# Procedure, shortened: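 MCF-7 (DMEM + 10% FBS), 384-well; 8-pt dilution series, 6 h chemical exposure; caspase-3/7 activation via CellEvent Caspase 3/7 Green, HCI; bidirectional fit vs DMSO.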
smiles,measurement,setting,value
CCCCC(CC)COC(=O)C(C#N)=C(c1ccccc1)c1ccccc1 (configuration not stated),outcome,[1],inactive
same,outcome,[2],inactive
same,outcome,[3],inactive
same,outcome,[4],inactive
same,outcome,[5],inactive
same,outcome,[6],inactive
same,outcome,[7],inactive
CC(=O)Nc1cccc(O)c1,outcome,[1],inactive
same,outcome,[2],inactive
same,outcome,[3],inactive
same,outcome,[4],inactive
same,outcome,[5],inactive
same,outcome,[6],inactive
same,outcome,[7],inactive
O=C1c2ccccc2Cc2ccccc21,outcome,[1],inactive
same,outcome,[2],inactive
same,outcome,[3],inactive
same,outcome,[4],inactive
same,outcome,[5],inactive
same,outcome,[6],inactive
same,outcome,[7],inactive
C[N+]1(C)CCC(OC(=O)C(O)(c2ccccc2)C2CCCC2)C1 (configuration not stated),outcome,[1],inactive
same,outcome,[2],inactive
same,outcome,[3],inactive
same,outcome,[4],inactive
same,outcome,[5],inactive
same,outcome,[6],inactive
same,outcome,[7],inactive
COc1ccc(CNCC(O)COc2ccc3[nH]c(=O)ccc3c2)cc1OC (configuration not stated),outcome,[1],inactive
same,outcome,[2],inactive
same,outcome,[3],inactive
same,outcome,[4],inactive
same,outcome,[5],inactive
same,outcome,[6],inactive
same,outcome,[7],inactive
OCCN1CCN(CC/C=C2/c3ccccc3Sc3ccc(C(F)(F)F)cc32)CC1,outcome,[1],inactive
same,outcome,[2],inactive
same,outcome,[3],inactive
same,AC50,[4],36.3 µM (active)
same,outcome,[5],inactive
same,outcome,[6],inactive
same,outcome,[7],inactive
CN1CCN(CCC=C2c3ccccc3Sc3ccc(S(=O)(=O)N(C)C)cc32)CC1,outcome,[1],inactive
same,outcome,[2],inactive
same,outcome,[3],inactive
same,AC50,[4],34.9 µM (active)
same,outcome,[5],inactive
same,outcome,[6],inactive
same,AC50,[7],43.7 µM (active)
S=c1nccc[nH]1,outcome,[1],inactive
same,outcome,[2],inactive
same,outcome,[3],inactive
same,outcome,[4],inactive
same,outcome,[5],inactive
same,outcome,[6],inactive
same,outcome,[7],inactive
COC(=O)C1=C(C)NC(C)=C(C(=O)OCC(C)=O)C1c1ccccc1[N+](=O)[O-] (configuration not stated),outcome,[1],inactive
same,outcome,[2],inactive
same,outcome,[3],inactive
same,outcome,[4],inactive
same,outcome,[5],inactive
same,outcome,[6],inactive
same,outcome,[7],inactive
same,outcome,[8],inactive
same,outcome,[9],inactive
same,outcome,[10],inactive
same,AC50,[11],21.5 µM (active)
same,outcome,[12],inactive
same,outcome,[13],inactive
CCOC(C)(C)C,outcome,[1],inactive
same,outcome,[2],inactive
same,outcome,[3],inactive
same,outcome,[4],inactive
same,outcome,[6],inactive
same,outcome,[7],inactive
O=C(O)CCCc1c[nH]c2ccccc12,outcome,[1],inactive
same,outcome,[2],inactive
same,outcome,[3],inactive
same,outcome,[4],inactive
same,outcome,[6],inactive
same,outcome,[7],inactive
same,outcome,[14],inactive
same,outcome,[15],inactive
same,outcome,[16],inactive
CCOc1ccc(C[C@H]2NC(=O)CCSSC[C@@H](C(=O)N3CCC[C@H]3C(=O)N[C@@H](CCCN)C(=O)NCC(N)=O)NC(=O)[C@H](CC(N)=O)NC(=O)[C@H]([C@@H](C)O)NC(=O)[C@H]([C@@H](C)CC)NC2=O)cc1 ([Mpa][dY](Et)ITNCP[Orn]G-NH2; disulfide 1-6),outcome,[1],inactive
same,outcome,[2],inactive
same,outcome,[3],inactive
same,outcome,[4],inactive
same,outcome,[6],inactive
same,outcome,[7],inactive
NC(=O)COCCN1CCN(C(c2ccccc2)c2ccc(Cl)cc2)CC1 (configuration not stated),outcome,[1],inactive
same,outcome,[2],inactive
same,outcome,[3],inactive
same,outcome,[4],inactive
same,outcome,[6],inactive
same,outcome,[7],inactive
C[C@]12CCC(=O)C=C1[C@@H]1C[C@@H]1[C@H]1[C@@H]3[C@@H]4C[C@@H]4[C@@]4(CCC(=O)O4)[C@@]3(C)CC[C@@H]12,outcome,[1],inactive
same,AC50,[2],43.4 µM (active)
same,outcome,[3],inactive
same,outcome,[4],inactive
same,outcome,[5],inactive
same,outcome,[6],inactive
same,outcome,[9],inactive
same,outcome,[10],inactive
same,outcome,[12],inactive
same,outcome,[13],inactive
O=C1OC2(c3ccc(O)cc3Oc3cc(O)ccc32)c2ccc(N=C=S)cc21,outcome,[1],inactive
same,outcome,[2],inactive
same,outcome,[3],inactive
same,outcome,[4],inactive
same,outcome,[6],inactive
same,outcome,[7],inactive
